# HSP90 refold inh: inhibitors of HSP90 luciferase refolding in rabbit reticulocyte lysate | luciferase refolding luminescence, 3 h | 0.91% of 290,000 active | AID 1789 | inhibition, % at 5.6 µM;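 active = inhibition above the screen-wide mean plus 3 SD, computed separately per campaign, cut at about 16% in these data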;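 note: inhibitors lower the luminescence because luciferase stays unfolded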
# HSF1 inh: HSF1 inhibition; NIH3T3-HGL HSE-luciferase, MG132-induced, luminescence 8 h; hits give low values; activity change, negative = inhibition, % at 7.5 µM (by protocol); 0.77% of 300,000 active;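 active = more than half of replicate wells show activity change below -50%, luminescence cut by over half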;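 note: luciferase reports HSF-1 transcriptional activity via heat shock element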
# STAT3 inh-1: reduces IL-6 driven STAT3 reporter signal; AID 862; inhibition, % at 5.5 µM; 0.89% of 190,000 active; U3A cells, IL-6 STAT3-luciferase reporter, luminescence; host cell line lacks STAT1;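 active = inhibition above the mean inhibition across all screened compounds plus 3 SD, cut at about 44% in these data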
# STAT1 inh: inhibitors of IFN-gamma induced STAT1 signaling. NIH 3T3 STAT1-luciferase reporter, luminescence. inhibition, % at 5.5 µM. 0.35% of 200,000 active;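 active = inhibition above a set limit, the mean inhibition across all tested compounds plus 3 SD, cut at about 34% in these data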
# PPC-1+TRAIL kill: PPC-1 cancer cell killing with TRAIL present; PPC-1 cells + TRAIL, ATPLite viability luminescence; cell killing (% activity), % at 4 µM or 5 µM; 0.41% of 220,000 active; AID 1443;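 active = cell killing above 50% in the first pass at 4 µM, then a duplicate retest at 5 µM averaging 50% or more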
# C8 TRAIL sens: caspase-8 TRAIL sensitization. inhibition (viability loss, TRAIL sensitization), % at 10 µM. NB7+C8 cells + TRAIL, ATPlite viability luminescence. 1% of 360,000 active;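 active = compounds causing at least 50% loss of cell viability in the single-dose screen, relative to plate controls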
# STAT3 inh-2: confirmation of STAT3 signaling inhibitors; shares compounds with STAT3 inh-1; U3A cells, IL-6 STAT3 luciferase reporter, luminescence; cell line lacks STAT1; inhibition, % at 5.7 µM; 45% of 1,200 active; AID 1265;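 active = inhibition above the hit cutoff computed for the primary STAT3 screen, cut at about 44% in these data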
# NFkB inh STAT3ct: NF-kappaB inhibition in STAT3 inhibitor counter-screen. shares compounds with STAT3 inh-1. HEK293T NF-kB luciferase reporter, TNF-alpha induced. inhibition, % at 5.7 µM. 36% of 1,200 active;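 active = inhibition above the mean of solvent-only control wells plus 3 SD, cutoff set per campaign, cut at about 13% in these data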
# STAT1 inh 2: inhibits STAT1, counter-screen to STAT3 inhibitors; shares compounds with STAT3 inh-1; NIH 3T3 STAT1-luciferase reporter, IFN-gamma induced, luminescence; inhibition, % at 5.7 µM; 27% of 1,200 active; AID 1317;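 active = inhibition above the mean plus 3 SD of solvent-only control wells, limit set per screening run, cut at about 16% in these data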
# PPC-1 tox: PPC-1 cell cytotoxicity; shares compounds with PPC-1+TRAIL kill; PPC-1 viability, ATPlite luminescence, overnight; cytotoxicity, % at 5 µM; 50% of 1,200 active;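 active = reconfirmed compounds whose average cytotoxicity reaches 50% or more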
# Numbers stand for hits; n = inactive; x = no result given. An excerpt weighted towards active compounds, which were near 2.4% of everything screened.
SMILES,HSP90 refold inh,HSF1 inh,STAT3 inh-1,STAT1 inh,PPC-1+TRAIL kill,C8 TRAIL sens,STAT3 inh-2,NFkB inh STAT3ct,STAT1 inh 2,PPC-1 tox
COc1cccc(C(=O)Cn2c(=N)n(C)c3ccccc32)c1,n,n,46,n,54,59,n,n,n,n
Cc1ccc(Cc2c(C(C)(C)C)nc3cc(C)c(Br)c(C)n23)cc1,x,x,x,x,x,n,x,x,x,x
COc1ccc([N+](=O)[O-])c(O)c1C(C)=O,x,x,x,x,x,n,x,x,x,x
CCC(C)(C)c1ccc(OCCCC[n+]2cccc(C)c2)c(C(C)(C)CC)c1,n,n,67,n,n,n,50,n,n,n
Cc1ccc(/C=C/c2nnc(-c3cccs3)o2)cc1,n,n,64,n,n,n,n,n,n,x
CCCCCCn1c2c(c(=N)c3c1CCC3)CCC2,n,n,81,n,n,n,82,35,27,n
c1ccc2sc(NN=C3CCCCCC3)nc2c1,n,n,75,34,61,66,n,n,n,64
O=C1C=C(Nc2ccccc2)C(=O)c2ccccc21,n,n,n,n,n,n,x,x,x,n
CCSc1ccc(-c2ccc(C)cc2)nn1,n,n,47,n,50,57,n,n,n,51
CCOc1ccc(/C=N/NC(=O)c2[nH]ncc2Br)c(O)c1,n,n,48,n,57,79,n,n,n,56
CC1(C)CC(=O)c2sc(NC(=O)c3cccs3)nc2C1,n,n,44,n,77,85,n,n,n,77
NC(=O)c1ccccc1N/C=C/C(=O)c1ccc(Cl)cc1Cl,n,n,62,n,81,90,n,n,n,81
O=C1c2ccccc2-c2nnc(-c3ccccc3)cc21,n,n,52,n,63,75,55,33,16,65
CN1CCCC(C)(C(=O)Nc2ccc3scnc3c2)C1 (stereo not given),x,x,x,x,x,n,x,x,x,x
Fc1ccc(Sc2ccccc2CNC2=NCCN2)cc1,n,n,46,n,n,n,n,n,n,x
N/C(=N\OC(=O)c1ccc(Cl)cc1[N+](=O)[O-])c1ccccn1,n,n,x,x,x,n,x,x,x,x
CCCOc1ccc(-c2nnc(-c3ccco3)o2)cc1,n,n,78,n,n,55,n,n,n,n
Cc1csc(NC(=O)CCS(=O)(=O)c2ccc(Br)cc2)n1,n,n,n,n,n,n,x,x,x,n
COc1ccc(-c2cn3cc(Cl)ccc3n2)cc1OC,n,n,n,n,n,n,x,x,x,x
NC(=O)NC(=O)COC(=O)c1ccc2noc(-c3ccccc3)c2c1,n,n,x,x,x,n,x,x,x,x
CC(C)NC(=O)C1C(c2ccccc2)=Nc2ccccc2N1C(=O)c1ccc(C(F)(F)F)cc1 (stereo not given),x,x,x,x,x,n,x,x,x,x
O=C(Nc1nc2c(s1)CCCC2)c1cccs1,n,x,58,n,51,62,n,n,n,52
Cc1cccc(-c2cc3c(nn2)-c2ccccc2C3=O)c1,n,n,n,n,n,n,x,x,x,x
COc1ccc(-c2nc(CN3CCCCC3CCc3ccccn3)c(C)o2)cc1 (stereo not given),n,n,n,n,n,n,x,x,x,x
CCCCCCCCCn1c2c(c(=N)c3c1CCC3)CCC2,n,n,82,n,n,77,85,59,30,n
SMILES,HSP90 refold inh,HSF1 inh,STAT3 inh-1,STAT1 inh,PPC-1+TRAIL kill,C8 TRAIL sens,STAT3 inh-2,NFkB inh STAT3ct,STAT1 inh 2,PPC-1 tox
CC(CC(=O)N1CCN(C(=O)c2ccccc2)CC1)c1ccccc1 (stereo not given),n,n,x,x,x,n,x,x,x,x
NS(=O)(=O)c1ccc(CCNc2ncnc3sccc23)cc1,n,n,54,n,n,n,48,n,23,x
N#CC1=C(N)Oc2n[nH]c(-c3cccs3)c2C1c1ccoc1 (stereo not given),n,n,n,n,n,n,x,x,x,n
CCOC(=O)C1CCCN(C(=O)c2ccc(F)c(Cl)c2)CC1 (stereo not given),x,x,x,x,x,n,x,x,x,x
Cc1ccnc(NC(=O)c2ccc3c(c2)OCO3)c1,n,n,59,n,75,77,n,n,n,74
N#Cc1c(SCC(=O)Nc2nncs2)sc2c(O)cc(=O)[nH]c12,n,n,x,x,x,n,x,x,x,x
Cc1ccc(C)c(C(=O)CSc2nnnn2C(C)C)c1,n,n,n,n,n,n,x,x,x,x
O=C(Nc1nonc1NC(=O)C1CCCCC1)C1CCCCC1,n,n,n,n,n,n,x,x,x,n
COc1ccc(C2N(C(=O)c3ccccc3)CCN2C(=O)c2ccccc2)cc1,n,n,n,n,n,n,x,x,x,n
CCCCCCCn1c2c(c(=N)c3c1CCC3)CCCC2,n,n,81,n,n,n,88,37,28,n
O=C(CC1C[C@H](C(=O)N2CCCCC2)[C@@]2(CCc3ccccc3)c3[nH]c4ccccc4c3CCN2C1=O)NCCc1ccccn1 (stereo not given in full),x,x,x,x,x,n,x,x,x,x
CCCCn1c(=O)[nH]c(=O)c2c1nc(-c1cc(Br)c(OCC)c(OC)c1)n2C,n,n,x,x,x,n,x,x,x,x
COc1ccc(NC(=O)C2C3C=CC(C3)C2C(=O)O)cc1 (stereo not given),n,n,x,x,n,n,x,x,x,x
O=C(C(Cl)Cl)N1c2ccccc2OCC1c1ccccc1 (stereo not given),n,n,50,n,n,n,n,n,n,x
Cc1ccc(S(=O)(=O)N2c3ccccc3OCC2c2ccccc2)cc1 (stereo not given),n,n,n,n,n,n,x,x,x,x
O=C(N=Nc1c(O)[nH]c2ccccc12)c1ccc2c(c1)OCO2,n,n,62,n,92,91,n,n,n,91
Cc1cc(C(=O)CN2C(=O)c3ccccc3S2(=O)=O)c(C)n1-c1ccccc1,16,n,59,n,n,63,78,16,58,n
CC1(C)CSC(C)(C)C(=O)N1,x,x,x,x,x,n,x,x,x,x
Nc1nnc(-c2cccnc2)s1,n,n,n,n,n,n,x,x,x,x
CCCc1c(O)nc(SCC(=O)N2CCCCC2)[nH]c1=O,n,n,x,x,x,n,x,x,x,x
COC(=O)C1=CN(c2ccc(Oc3ccccc3)cc2)C(N)=C(C#N)C1c1ccc(-c2ccccc2)cc1 (stereo not given),x,x,x,x,x,n,x,x,x,x
Cc1ccc(-c2ccc(NC(=O)C3C4C=CC(C4)C3C(=O)O)cc2)o1 (stereo not given),n,n,n,n,n,n,x,x,x,n
O=C1O[C@@H](c2ccccc2)C[C@@H](O)C(=O)CCCc2ccccc21,x,x,x,x,x,n,x,x,x,x
CCn1c(C)cc(C(=O)CN2C(=O)c3ccccc3S2(=O)=O)c1C,x,x,x,x,x,n,x,x,x,x
Cc1ccc(-c2csc(NC(=O)C3CCN(S(=O)(=O)c4cccs4)CC3)n2)cc1,n,n,79,n,n,n,84,33,17,x

# Screening data (PubChem BioAssay)
